This note sets out measurements from PMC4336329 (PLoS ONE, 2015).

The whole screen tested about 310,000 compounds, of which about 14,000 (4.5%) showed an effect of 50% or more. The effect is printed as a negative number. The sample holds strong results, similar compounds and a random draw of the others, so the mix is not that of the screen.
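Further: peak tail current of the secondary pulse compared with the same well before compound.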

Chain of human ether-à-go-go-related gene (hERG) potassium channel (Q12809 whole entry, looked up): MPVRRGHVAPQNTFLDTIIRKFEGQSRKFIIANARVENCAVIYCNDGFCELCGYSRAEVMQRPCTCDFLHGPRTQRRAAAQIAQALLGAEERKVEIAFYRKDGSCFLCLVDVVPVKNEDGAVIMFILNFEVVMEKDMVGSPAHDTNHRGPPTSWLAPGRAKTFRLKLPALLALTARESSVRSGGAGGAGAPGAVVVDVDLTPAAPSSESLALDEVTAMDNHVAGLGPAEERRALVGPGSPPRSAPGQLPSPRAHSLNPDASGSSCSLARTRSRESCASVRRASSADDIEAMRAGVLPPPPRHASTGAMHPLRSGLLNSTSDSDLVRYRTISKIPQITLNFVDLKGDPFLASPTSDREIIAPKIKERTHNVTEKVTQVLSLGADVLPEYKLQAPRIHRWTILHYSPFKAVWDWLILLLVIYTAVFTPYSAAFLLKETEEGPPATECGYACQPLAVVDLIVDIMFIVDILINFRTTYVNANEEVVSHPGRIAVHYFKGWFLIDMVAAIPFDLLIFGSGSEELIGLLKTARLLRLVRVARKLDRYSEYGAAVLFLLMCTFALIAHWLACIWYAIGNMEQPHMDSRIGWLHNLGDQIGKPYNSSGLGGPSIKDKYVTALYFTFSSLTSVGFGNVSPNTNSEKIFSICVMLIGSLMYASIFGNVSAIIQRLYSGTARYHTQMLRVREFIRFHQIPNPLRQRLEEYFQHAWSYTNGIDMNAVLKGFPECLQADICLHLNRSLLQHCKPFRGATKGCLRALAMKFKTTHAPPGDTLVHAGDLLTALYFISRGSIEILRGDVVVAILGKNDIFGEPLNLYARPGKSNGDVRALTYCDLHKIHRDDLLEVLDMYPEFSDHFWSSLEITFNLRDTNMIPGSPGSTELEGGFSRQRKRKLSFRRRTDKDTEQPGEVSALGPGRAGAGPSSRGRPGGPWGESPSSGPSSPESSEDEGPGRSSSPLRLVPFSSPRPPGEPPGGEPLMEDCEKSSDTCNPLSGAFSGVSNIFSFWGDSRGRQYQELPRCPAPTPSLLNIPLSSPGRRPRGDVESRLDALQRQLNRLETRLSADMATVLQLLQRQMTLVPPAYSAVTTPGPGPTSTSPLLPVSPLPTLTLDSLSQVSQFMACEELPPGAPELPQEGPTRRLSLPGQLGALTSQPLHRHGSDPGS

This experiment concerns the target human ether-à-go-go-related gene (hERG) potassium channel (human, UniProt Q12809). Description: primary screen, population patch clamp on CHO cells stably expressing hERG; higher = less effect of the substance.
As to `CCN(CC)S(=O)(=O)c1ccc(NC(=O)C2CCCO2)cc1` (stereo not shown), the “hERG current change (%, negative = inhibition) at 10uM” value was 6.96%. Next, `COc1ccccc1Nc1nc(N)nc(CN2CCN(c3ccccc3F)CC2)n1`: -35.9%; `CCC(CC)c1nnc(NC(=O)C2CCN(C(=O)c3ccco3)CC2)s1`: 20.1%. Consider `COc1cc(NC(=O)NCC2CCN(Cc3ccccc3F)CC2)cc(OC)c1`, for which the “hERG current change (%, negative = inhibition) at 10uM” value is reported as -14.9%.

Take `COc1ccccc1CN1CCN(Cc2cc(OC)c(OC)cc2OC)CC1.O=C(O)C(=O)O`: the “hERG current change (%, negative = inhibition) at 10uM” value is recorded as -11.2%. Next, `COc1cccc(CNC(=O)C2CCCN(c3ncnc4c3nc3n4CCCCC3)C2)c1` (stereo not shown): -55.6%; `CC(=O)N1N=C(c2cccc([N+](=O)[O-])c2)OC1c1ccccc1Cl` (stereo not shown): -25.8%. `Cl.OCCNc1nc(Nc2ccc(Br)cc2)nc2ccccc12`: the “hERG current change (%, negative = inhibition) at 10uM” value turned out to be -36.3%.

For the compound `CCN(CC)C(=O)CSc1nnc(-c2cc(-c3ccc(Cl)cc3)nc3ccccc23)o1`, the “hERG current change (%, negative = inhibition) at 10uM” value was -3.85%. The result for `Br.Cc1csc(=Nc2ccccc2)n1C` reads -2.07%; that for `COc1ccc(-c2nc(-c3ccccc3)ncc2S(C)(=O)=O)cc1`, 13%; that for `Cc1cc(=O)[nH]c(SCC(=O)Nc2ccc3c(c2)CCC3)c1C#N`, -6.4%. The result for `Cc1ccc(Cc2c(C)nc3nc(SCC(=O)NCCCN4CCCC4)nn3c2C)cc1` reads -28.4%; that for `COc1ccc(N(CC(=O)N2CCN(c3ccccc3F)CC2)S(=O)(=O)c2c(C)n[nH]c2C)cc1`, -20.6%; that for `CCN(CC)S(=O)(=O)c1ccc(O)c(NC(=O)c2cc(-c3cc(OC)c(OC)c(OC)c3)nc3ccccc23)c1`, -59.2%.

On to `Cc1ccc([N+](=O)[O-])c(OCCCN2CCC(Cc3ccccc3)CC2)c1.O=C(O)C(=O)O`, for which the “hERG current change (%, negative = inhibition) at 10uM” value was -89.6%. Take `Cn1c(=O)c2c(SCc3ccccn3)nc(CC(C)(C)C)nc2n(C)c1=O`: the “hERG current change (%, negative = inhibition) at 10uM” value is recorded as -79.4%. In the case of `Cc1nnc(SCC(=O)NCc2ccccc2)[nH]c1=O`, the “hERG current change (%, negative = inhibition) at 10uM” value amounted to -7.09%. Next, `O=C(NCCc1ccccn1)c1cc(-c2ccc(Cl)cc2)nc2ccccc12`: -19.6%; `CC(Oc1ccc2c(-c3ccccc3)cc(=O)oc2c1)C(=O)N[C@H](Cc1c[nH]c2ccccc12)C(=O)O` (stereo partly shown): 7.48%.

With `COc1ccc(NC(=O)c2sccc2OS(=O)(=O)N(C)C)cc1`, the “hERG current change (%, negative = inhibition) at 10uM” value was 11.2%.

In the case of `O=C(OCn1ncc(Cl)c(Cl)c1=O)c1ccc(F)cc1`, the “hERG current change (%, negative = inhibition) at 10uM” value is on record as -3.74%. As for `CCCCOC(=O)Nc1cc(Cl)ccc1C`, the “hERG current change (%, negative = inhibition) at 10uM” value was 1.24%.

On to `CCOc1ccc(C(=O)Nc2nnc(C)s2)cc1OCC`, for which the “hERG current change (%, negative = inhibition) at 10uM” value came out at -4.04%. Next, `CCN(CC(=O)Nc1ccc(OC)cc1)C(=O)COc1cccc2c1OC(C)(C)C2`: -14.1%. The result for `COc1cc(NC(=O)C2CCCO2)c(OC)cc1NC(=O)c1ccccc1` (stereo not shown) reads 8.17%. Next, `CCOC(=O)c1c(O)c2ccccc2oc1=O`: -18.7%; `CC(C)c1ccc(NC(=S)NN(c2ccccc2)c2ccccc2)cc1`: 12.7%.

Take `Cc1ccc2cc3cc(C(=O)NCCCN4CC(C)CC(C)C4)oc3nc2c1` (stereo not shown): the “hERG current change (%, negative = inhibition) at 10uM” value was -62.9%.

Turning to `N#CC1=C(N)Oc2cc(N)ccc2C1c1ccc(F)cc1F` (stereo not shown), the “hERG current change (%, negative = inhibition) at 10uM” value was -22.9%. Next, `COc1ccc(N/N=C(\C#N)C(=N)N2CCOCC2)cc1`: 11.4%; `CCCCc1ccc(-n2c(Cc3cccs3)n[nH]c2=S)cc1`: -56.3%; `COC(=O)c1ccc(-c2cc(C(=O)O)c3cc4c(cc3n2)OCCO4)cc1`: -0.776%. Next, `Cc1ccc(OCC(=O)N2CCCC(N3CCN(c4ccc(F)cc4)CC3)C2)cc1` (stereo not shown): -101%.

With `Cc1cccc(C)c1NC(=O)CSc1nnnn1C`, the “hERG current change (%, negative = inhibition) at 10uM” value is recorded as -1.61%. Regarding `Cc1ccc(-n2nc3c(=O)n(C(C)C(=O)NCc4ccccc4Cl)nc(C)c3c2C)cc1` (stereo not shown), the “hERG current change (%, negative = inhibition) at 10uM” value amounted to -35.5%. The result for `CCOC(=O)/C=C/c1ccc2c(c1)S(=O)(=O)N(Cc1ccc(OC)cc1)[C@H]2CC(=O)OCC` reads -18.2%; that for `CCCCOC(=O)C1=C(C)Nc2ncnn2C1c1ccc(OC)c(OC)c1OC` (stereo not shown), -18.3%. Regarding `CCN(CC(=O)NCc1ccc(F)cc1)C(=O)c1ccc2c(c1)OCO2`, the “hERG current change (%, negative = inhibition) at 10uM” value is -5.66%. For the compound `Cc1ccccc1C(C(=O)NC1CCCCC1)N(C(=O)CNC(=O)c1ccco1)c1cccnc1` (stereo not shown), the “hERG current change (%, negative = inhibition) at 10uM” value is 6.3%.

For the compound `CCn1cc(C(=O)NCCCN2CCCC2)c(=O)c2cc(S(=O)(=O)N3CCc4ccccc4C3)ccc21`, the “hERG current change (%, negative = inhibition) at 10uM” value is -8.75%. The result for `COc1cc2c(cc1OC)CN(c1ccc(F)cc1[N+](=O)[O-])CC2` reads -27.9%. As to `COc1ccccc1NS(=O)(=O)c1cccc(C(=O)NN=C2CCCC2)c1`, the “hERG current change (%, negative = inhibition) at 10uM” value was determined as 0.33%. As to `O=C(Cc1cccs1)Nc1ccccc1-c1nc2ccccc2[nH]1`, the “hERG current change (%, negative = inhibition) at 10uM” value worked out at 19.7%. The result for `CN1C(=O)N(C)C(=O)C2(Cc3cc([N+](=O)[O-])ccc3N(C)C2c2ccccc2)C1=O` (stereo not shown) reads -17.6%; that for `O=C(NCc1ccncc1)c1cc(F)c(F)cc1Cl`, 14.2%. The result for `O=C(CSc1ncccn1)NCc1ccccc1Cl` reads -2.63%. For `CCN1CCCC(OC(=O)Nc2ccccc2)C1` (stereo not shown), the “hERG current change (%, negative = inhibition) at 10uM” value is 2.47%. The result for `CCOC(=O)Cc1csc(NC(=O)CN2CCOCC2)n1` reads 14.1%. The result for `O=C(CN1CCN(Cc2ccc3c(c2)OCO3)CC1)Nc1ccc2c(c1)OCO2` reads -72.5%; that for `Cn1ncc(Cl)c1C(=O)NNC(=O)Nc1cccc2ccccc12`, 7.09%. For `O=S(=O)(NC1CCCCC1)c1ccc(N2CCOCC2)nc1`, the “hERG current change (%, negative = inhibition) at 10uM” value stood at -2.81%.
